Data as given in PubChem BioAssay (Tox21).
Inconclusive results are not listed. A call without a number means that no potency is given here. Active and inactive are the calls of the source. Unless noted, calls follow the shape of the full dose curve.

Key:
[1] = Nuclear factor erythroid 2-related factor 2/antioxidant responsive element (Nrf2/ARE) small molecule agonists: qHTS cell viability counter screen in human keratinocytes (AID 1919968; active = well fitted cell-killing curve with a large enough effect in the repeat runs; also: nearly all actives have a fitted effect of over 55% in size; also: potency is read from the fitted curve at half-maximal effect)
Summary of the method: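 Cells of the KeratinoSens line were plated at 1,500 per well and left for 5 h before compound transfer from DMSO stocks. After a 23 h incubation (37 C, 5% CO2), CellTiter-Fluor was added. Signal was taken as fluorescence intensity 1 h later.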

[2] = Nuclear factor erythroid 2-related factor 2/antioxidant responsive element (Nrf2/ARE) small molecule agonists: luciferase reporter gene qHTS assay in human keratinocytes (AID 1919969); also: nearly all actives have a fitted effect of over 35% in size
[3] = target: Gonadotropin-releasing hormone receptor (Homo sapiens) (UniProt P30968); assay: Human gonadotropin-releasing hormone receptor (GnRHR) small molecule agonists, calcium flux assay in GnRHR-HEK293 cells (AID 1920063); also: nearly all actives have a fitted effect of over 35% in size
Gonadotropin-releasing hormone receptor (Homo sapiens), sequence (P30968 whole entry, looked up): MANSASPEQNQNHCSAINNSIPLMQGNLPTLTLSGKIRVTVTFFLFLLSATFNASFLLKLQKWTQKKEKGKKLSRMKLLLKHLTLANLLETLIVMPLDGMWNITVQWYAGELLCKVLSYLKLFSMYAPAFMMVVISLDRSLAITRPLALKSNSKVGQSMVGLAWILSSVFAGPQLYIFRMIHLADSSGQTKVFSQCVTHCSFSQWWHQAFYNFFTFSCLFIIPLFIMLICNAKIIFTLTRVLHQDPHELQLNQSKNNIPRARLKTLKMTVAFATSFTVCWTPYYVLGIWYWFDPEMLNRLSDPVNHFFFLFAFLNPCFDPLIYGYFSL
Summary of the method: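 Compounds dissolved in DMSO are pin-transferred onto dye-loaded GnRHR-HEK293 cells, which were seeded 18 h before at 37 C/5% CO2. Calcium signal is read as fluorescence intensity at 1 s intervals for 3 min.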

[4] = G protein-coupled receptor (GPCR) small molecule agonists, calcium flux assay: HEK293 wild type cell line counter screen (AID 1920065)
Summary of the method: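 Tox21 10K compounds, 15 concentrations each in triplicate, pin-transferred in DMSO onto dye-loaded cells; kinetic read at 480/540 nm for 3 min, 1 s intervals.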

[5] = p53 small molecule agonists, cell-based qHTS assay with human liver microsomes (AID 1963577);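 also: p53 response element beta-lactamase reporter cells with liver microsomes plus NADPH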
Summary of the method: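 With metabolic activation: human liver microsomes (0.5 mg/mL final) plus NADPH (0.5 mg/mL final) added alongside compounds to p53RE-bla cells; 16 h 37 C exposure; beta-lactamase read by LiveBLAzer fluorescence.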

[6] = p53 small molecule agonists, cell-based qHTS assay with rat liver microsomes (AID 1963578)
Summary of the method: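 Metabolic activation by rat liver microsomes and NADPH, each 0.5 mg/mL final, added right after compounds to p53RE-bla reporter cells (4,000/well, plated 5 h earlier). 16 h at 37 C, then LiveBLAzer substrate for 2 h at room temperature in the dark; fluorescence read-out.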

[7] = p53 small molecule agonists, cell-based qHTS assay with rat liver microsomes: qHTS cell viability counter screen (AID 1963580); also: nearly all actives have a fitted effect of over 45% in size
Summary of the method: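 Counter screen for cytotoxicity under metabolic activation: rat liver microsomes and NADPH, 0.5 mg/mL final each, added with compounds to p53RE-bla HCT-116 cells; 16 h at 37 C, then ATP luminescence read.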

[8] = p53 small molecule agonists, cell-based qHTS assay: qHTS cell viability counter screen (AID 1963581); also: nearly all actives have a fitted effect of over 45% in size; also: potency is read from the fitted curve at half-maximal effect
Summary of the method: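 ATP content measured by luminescence in HCT-116 p53RE-bla cells treated 16 h at 37 C, same wells as the reporter screen.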

[9] = p53 small molecule agonists, cell-based qHTS assay (AID 1963582; active = well fitted activation curve with a large enough effect in the signal ratio in the repeat runs, not every such curve was filed as active; the % refers to the signal ratio)
Summary of the method: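 16 h compound exposure (37 C) of p53 response element–bla cells, preceded by 5 h recovery at 37 C/5% CO2; read-out via LiveBLAzer B/G FRET substrate, 2 h RT, fluorescence intensity.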

[10] = target: 5-hydroxytryptamine receptor 2A (Homo sapiens) (UniProt P28223); assay: 5-hydroxytryptamine receptor 2A (HTR2A) small molecule antagonists, cell-based qHTS assay (AID 1963586); also: nearly all actives have a fitted effect of over 45% in size
5-hydroxytryptamine receptor 2A (Homo sapiens), sequence (P28223 whole entry, looked up): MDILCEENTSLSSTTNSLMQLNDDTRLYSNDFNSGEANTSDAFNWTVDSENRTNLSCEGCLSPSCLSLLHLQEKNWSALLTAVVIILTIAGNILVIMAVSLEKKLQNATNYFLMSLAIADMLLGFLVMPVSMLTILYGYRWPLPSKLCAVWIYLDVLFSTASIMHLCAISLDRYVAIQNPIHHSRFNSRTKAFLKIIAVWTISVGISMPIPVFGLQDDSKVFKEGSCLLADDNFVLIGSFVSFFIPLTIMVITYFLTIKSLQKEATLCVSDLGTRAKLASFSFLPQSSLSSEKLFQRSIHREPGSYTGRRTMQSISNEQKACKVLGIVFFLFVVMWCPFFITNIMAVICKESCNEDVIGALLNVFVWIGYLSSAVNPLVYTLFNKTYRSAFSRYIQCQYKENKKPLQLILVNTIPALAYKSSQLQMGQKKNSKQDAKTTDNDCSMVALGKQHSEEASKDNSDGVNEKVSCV
Summary of the method: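 CHO cells stably expressing human HTR2A were plated for 18 h at 37 C, then loaded with calcium dye for 1 h. Compounds were preincubated 5 min at room temperature before DOI (4 nM solution) was added. Kinetic fluorescence was read for 3 min.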

[11] = target: 5-hydroxytryptamine receptor 2A (Homo sapiens) (UniProt P28223); assay: 5-hydroxytryptamine receptor 2A (HTR2A) small molecule agonists, cell-based qHTS assay (AID 1963587); also: nearly all actives have a fitted effect of over 30% in size
Summary of the method: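 HTR2A-CHO cells, plated 18 h at 37 C/5% CO2, dye-loaded 1 h at 37 C; compounds in DMSO added by pin tool (agonist mode). Intracellular calcium flux read as kinetic fluorescence on FDSS over 2 min at 1 s intervals.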

[12] = target: Muscarinic acetylcholine receptor M1 (Homo sapiens) (UniProt P11229); assay: Cholinergic receptor muscarinic 1 (CHRM1) small molecule agonists, cell-based qHTS assay (AID 1963589); also: nearly all actives have a fitted effect of over 35% in size
Muscarinic acetylcholine receptor M1 (Homo sapiens), sequence (P11229 whole entry, looked up): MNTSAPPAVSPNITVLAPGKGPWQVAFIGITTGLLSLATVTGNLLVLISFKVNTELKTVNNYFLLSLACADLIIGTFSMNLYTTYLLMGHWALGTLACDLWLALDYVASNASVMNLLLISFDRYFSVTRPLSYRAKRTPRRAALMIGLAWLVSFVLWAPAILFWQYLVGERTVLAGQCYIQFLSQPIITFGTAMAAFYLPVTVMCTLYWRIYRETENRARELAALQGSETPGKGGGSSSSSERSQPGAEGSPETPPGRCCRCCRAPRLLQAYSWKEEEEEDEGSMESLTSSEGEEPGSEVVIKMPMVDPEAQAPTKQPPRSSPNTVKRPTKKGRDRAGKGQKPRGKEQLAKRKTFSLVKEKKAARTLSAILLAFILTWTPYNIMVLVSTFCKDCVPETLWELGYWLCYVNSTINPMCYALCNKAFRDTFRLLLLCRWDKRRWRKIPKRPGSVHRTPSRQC
Summary of the method: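 Homogeneous fluorescence calcium flux, agonist mode. Human M1-expressing CHO cells; compound dosed at 15 concentrations, three independent runs; signal sampled every 1 sec.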

[13] = target: D(2) dopamine receptor (Homo sapiens) (UniProt P14416); assay: Dopamine D2 receptor (DRD2) small molecule agonists, cell-based qHTS assay (AID 1963594); also: nearly all actives have a fitted effect of over 35% in size
D(2) dopamine receptor (Homo sapiens), sequence (P14416 whole entry, looked up): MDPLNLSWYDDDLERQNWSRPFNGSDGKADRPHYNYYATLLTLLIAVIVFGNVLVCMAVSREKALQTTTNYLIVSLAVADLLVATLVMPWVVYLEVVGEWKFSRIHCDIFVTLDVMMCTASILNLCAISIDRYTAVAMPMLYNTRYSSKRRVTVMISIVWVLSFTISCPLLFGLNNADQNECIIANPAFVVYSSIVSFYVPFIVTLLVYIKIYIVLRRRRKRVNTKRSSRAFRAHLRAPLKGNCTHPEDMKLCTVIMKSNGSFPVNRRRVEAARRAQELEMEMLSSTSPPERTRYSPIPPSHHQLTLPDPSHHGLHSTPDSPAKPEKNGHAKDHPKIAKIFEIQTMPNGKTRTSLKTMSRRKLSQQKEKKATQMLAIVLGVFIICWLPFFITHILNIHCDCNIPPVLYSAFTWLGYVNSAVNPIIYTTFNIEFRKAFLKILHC
Summary of the method: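 HEK293 cells stably expressing DRD2 were cultured 24 h at 37 C, then given Ro20-1724 (0.1 mM final) and compounds for 10 min at room temperature. NKH477 (200nM) was then added for 30 min. cAMP was read by HTRF.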

[14] = p53 small molecule agonists, cell-based qHTS assay with human liver microsomes: qHTS cell viability counter screen (AID 1963579); also: nearly all actives have a fitted effect of over 45% in size; also: potency is read from the fitted curve at half-maximal effect
Summary of the method: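 Metabolic activation used human liver microsomes and NADPH, both 0.5 mg/mL final, over 16 hours at 37 C on p53RE-bla cells (4,000/well). Cytotoxicity measured by CellTiter-Glo luminescence, 30 min at room temperature.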

[15] = target: Muscarinic acetylcholine receptor M1 (Homo sapiens) (UniProt P11229); assay: Cholinergic receptor muscarinic 1 (CHRM1) small molecule antagonists, cell-based qHTS assay (AID 1963588); also: nearly all actives have a fitted effect of over 40% in size
Summary of the method: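 Compounds were tested at 15 concentrations in three independent runs. Dye-loaded CHRM1-CHO cells were exposed 5 min at room temperature before stimulation by acetylcholine added at 50nM. Intracellular calcium was read kinetically on FDSS for 3 min.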

[16] = cAMP Responsive Elements (CRE) small molecule agonists, cell-based qHTS assay (AID 1963590)
Summary of the method: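 HEK 293T cells stably bearing CRE-bla were plated at 2,000 cells per well and rested 18 h. Compounds, positive controls or DMSO were added for 3 h at 37 C. LiveBLAzer B/G substrate was then loaded for 2 h at room temperature.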

[17] = cAMP Responsive Elements (CRE) small molecule antagonists, cell-based qHTS assay (AID 1963591; active = well fitted inhibition curve with a large enough effect in the signal ratio in the repeat runs, not every such curve was filed as active; the % refers to the signal ratio; also: potency is read from the fitted curve at half-maximal effect)
Summary of the method: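 First, CRE-bla HEK293T cells settled 18 h at 37 C. Next, compound and 0.25 uM final NKH477 were applied for 3 h. Last, LiveBLAzer B/G substrate was loaded for 2 h at room temperature.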

[18] = target: Beta-2 adrenergic receptor (Homo sapiens) (UniProt P07550); assay: Adrenergic beta2 receptor (ADRB2) small molecule antagonists, cell-based qHTS assay (AID 1963592); also: series mostly up to about 92 µM; nearly all actives have a fitted effect of over 50% in size
Beta-2 adrenergic receptor (Homo sapiens), sequence (P07550 whole entry, looked up): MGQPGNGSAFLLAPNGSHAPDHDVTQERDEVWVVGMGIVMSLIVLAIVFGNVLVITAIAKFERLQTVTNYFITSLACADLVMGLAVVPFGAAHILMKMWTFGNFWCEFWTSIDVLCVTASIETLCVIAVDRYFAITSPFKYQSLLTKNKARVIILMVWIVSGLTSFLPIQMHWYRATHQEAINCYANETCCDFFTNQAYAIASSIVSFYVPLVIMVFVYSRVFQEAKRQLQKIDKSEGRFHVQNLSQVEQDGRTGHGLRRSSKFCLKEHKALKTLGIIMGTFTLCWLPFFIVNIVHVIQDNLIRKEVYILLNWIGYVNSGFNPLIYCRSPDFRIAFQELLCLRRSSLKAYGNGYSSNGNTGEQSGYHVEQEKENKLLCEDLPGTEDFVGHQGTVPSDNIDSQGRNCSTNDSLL
Summary of the method: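 Assay format: CHO-ADRB2 cells, 18-20hr seeding at 37C/5% CO2, then compound plus 1nM isoproterenol agonist mix for 0.5hr RT. Homogeneous time-resolved fluorescence cAMP detection after 1hr, expressed as 665/615 nm ratio.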

[19] = target: D(2) dopamine receptor (Homo sapiens) (UniProt P14416); assay: Dopamine D2 receptor (DRD2) small molecule antagonists, cell-based qHTS assay (AID 1963595; active = well fitted inhibition curve with a large enough effect in the signal ratio in the repeat runs, with a control signal flat; the % refers to the signal ratio)
Summary of the method: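 HTRF cAMP read-out at 665 and 620 nm emission (340 nm excitation). Antagonist mode: compounds were tested against 12 nM quinpirole in DRD2-HEK293 cells, with 200 nM NKH477 raising cAMP and 0.1 mM Ro20-1724 blocking its breakdown.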

SMILES	Potency [1]	Potency [2]	Potency [3]	outcome [4]	Potency [5]	Potency [6]	Potency [7]	Potency [8]	Potency [9]	Potency [10]	Potency [11]	Potency [12]	Potency [13]	Potency [14]	Potency [15]	Potency [16]	Potency [17]	Potency [18]	Potency [19]
COc1ccc(C(=O)Nc2nc3ccccc3c(NCc3ccccc3)c2C#N)cc1	inactive	inactive	inactive	inactive	inactive	inactive	inactive	inactive	inactive	inactive	inactive	inactive	inactive						
C#CC(O)CCCCC (centres undefined)	inactive	inactive	inactive	inactive	inactive	inactive	inactive		inactive	inactive	inactive	inactive	inactive	inactive	inactive	inactive	inactive	inactive	inactive
c1ccc(CNCCNCc2ccccc2)cc1	inactive	inactive	inactive	inactive	inactive	inactive	inactive	inactive		inactive	inactive	inactive	inactive		inactive	inactive		inactive	inactive
CC(=O)Nc1ccn(C2COC(COC(=O)c3ccccc3)O2)c(=O)n1 (centres undefined)	inactive	inactive	inactive	inactive	inactive	inactive	inactive	inactive		inactive	inactive	inactive	inactive	inactive	inactive			inactive	inactive
CC(CCl)OC(C)CCl (centres undefined)	inactive	inactive	inactive	inactive	inactive	inactive	inactive				inactive	inactive	inactive		inactive	inactive		inactive	inactive
N#C[C@@H]1CC(F)(F)CN1C(=O)CNC1CC2CCC(C1)N2c1ncccn1 (some centres undefined)	inactive	inactive	inactive	inactive	inactive	inactive	inactive	inactive		inactive	inactive		inactive	inactive		inactive	inactive	inactive	inactive
CCC(C)N(C)C(=O)c1cc2ccccc2c(-c2ccccc2Cl)n1 (centres undefined)	inactive	inactive	inactive	inactive	inactive	inactive		inactive		inactive		inactive	inactive	inactive		inactive		inactive	inactive
Cc1cc(F)ccc1-c1cc(N2CC[C@@H](O)[C@H]2CO)ncc1N(C)C(=O)C(C)(C)c1cc(C(F)(F)F)cc(C(F)(F)F)c1	19 µM (active)	inactive	inactive	inactive	inactive	inactive		16 µM (active)		inactive	inactive	inactive	inactive	14.3 µM (active)	inactive				inactive
CC(O)COC(C)(C)C (centres undefined)	inactive	inactive	inactive	inactive	inactive	inactive	inactive		inactive	inactive	inactive	inactive	inactive	inactive	inactive	inactive	inactive	inactive	inactive
C[C@]1(Cn2ccnn2)[C@H](C(=O)O)N2C(=O)C[C@H]2S1(=O)=O	inactive	inactive	inactive	inactive	inactive	inactive	inactive	inactive	inactive				inactive			inactive	1.88 µM (active)		inactive
CCCN(CCC)C(=O)C(CCC(=O)OCCCN1CCN(CCOC(=O)Cc2c(C)n(C(=O)c3ccc(Cl)cc3)c3ccc(OC)cc23)CC1)NC(=O)c1ccccc1 (centres undefined)	inactive	inactive	inactive	inactive	inactive	inactive	inactive	inactive			inactive	inactive	inactive	inactive				inactive	
CCC(C)CCCC(C)(C)O (centres undefined)	inactive	inactive	inactive	inactive	inactive	inactive	inactive	inactive	inactive		inactive	inactive	inactive	inactive		inactive	inactive	inactive	inactive
CCCCCCCCCCCCCCCCCCN(C)C	inactive	inactive	inactive	inactive	inactive	inactive	inactive	inactive			inactive	inactive	inactive	inactive	inactive	inactive	inactive	inactive	inactive
CCCCCCCCCCCCOC(=O)c1ccc(O)cc1	43.6 µM (active)	inactive	inactive	inactive	inactive	inactive	inactive		inactive		inactive	inactive			inactive	inactive	inactive	inactive	inactive
Cc1cccc(C)c1NC(=O)CN1CCCC1	inactive	inactive	inactive	inactive	inactive	inactive	inactive	inactive	inactive		inactive	inactive		inactive			inactive	inactive	inactive
CN(C)CCC[C@@]1(c2ccc(F)cc2)OCc2cc(C#N)ccc21	inactive	inactive	inactive	inactive	inactive	inactive	inactive	inactive	inactive				inactive	inactive		inactive	inactive	inactive	inactive
